Reference: PubChem BioAssay (NCI)
Compounds without any hit were thinned out: in the full panel of roughly 79,000, 15% have a hit. Active and inactive are the calls of the source. No stated cut-off is given here; in the data, active means growth inhibition above about 70%; inactive means the rest.

Columns and labels:
[1] = NCI Yeast Anticancer Drug Screen. Data for the rad52 strain (AID 147);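 further: 0% = growth of vehicle-treated control cultures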; conditions: S. cerevisiae rad52 mutant growth inhibition, hits give high values
Method in brief: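 Here a repair-compromised yeast strain receives each compound; its growth is then quantified and normalised to vehicle-only controls.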

[2] = NCI Yeast Anticancer Drug Screen. Data for the rad50EPP+ strain (AID 151);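 further: 0% = growth of vehicle-treated control cultures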; conditions: S. cerevisiae rad50 mutant strain, hits give high values
Method in brief: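 Read-out is yeast growth inhibition relative to vehicle; cells used were the rad50EPP+ strain.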

[3] = NCI Yeast Anticancer Drug Screen. Data for the rad50 strain (AID 155);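 further: 0% = growth of vehicle-only cultures of the same strain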; conditions: S. cerevisiae rad50 strain growth inhibition, hits give high values
Method in brief: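 Cells are treated with compound, grown, and their growth is then scored against vehicle-only cultures of the same repair-deficient yeast strain.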

[4] = NCI Yeast Anticancer Drug Screen. Data for the mec2-1 strain (AID 157); conditions: S. cerevisiae mec2-1 strain, hits give high values
Method in brief: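 Using mec2-1 yeast: add compound, measure growth, express inhibition versus vehicle-treated cultures.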

[5] = NCI Yeast Anticancer Drug Screen. Data for the rad14 strain (AID 159);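 further: 0% = growth of vehicle-treated control cultures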; conditions: S. cerevisiae rad14 strain growth inhibition, hits give high values
Method in brief: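 Readout: yeast growth inhibition, referenced to vehicle-only cultures. Strain bears a defined alteration in DNA damage repair.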

[6] = NCI Yeast Anticancer Drug Screen. Data for the sgs1 mgt1 strain (AID 161);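 further: 0% = growth of cultures given vehicle only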; conditions: S. cerevisiae sgs1 mgt1 strain, hits give high values
Method in brief: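 Compounds are added to genetically altered yeast, and growth is compared with cultures given vehicle alone to give percent inhibition.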

[7] = NCI Yeast Anticancer Drug Screen. Data for the CLN2oe strain (AID 163);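 further: 0% = growth of vehicle-only control cultures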; conditions: S. cerevisiae CLN2oe strain, hits give high values
Method in brief: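 Whole-cell yeast growth assay. A strain engineered for altered cell-cycle control received compound, and inhibition relative to vehicle-treated cultures was recorded.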

[8] = NCI Yeast Anticancer Drug Screen. Data for the cln2 rad14 strain (AID 165);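 further: 0% = growth equal to vehicle treated cultures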; conditions: S. cerevisiae cln2 rad14 strain, hits give high values
Method in brief: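 Yeast strain cln2 rad14, bearing defects in cell cycle control and DNA repair, serves as the test system; values reflect growth inhibition compared with vehicle.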

[9] = NCI Yeast Anticancer Drug Screen. Data for the bub3 strain (AID 167); conditions: S. cerevisiae bub3 mutant strain, hits give high values
Method in brief: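 Part of a panel of yeast mutants defective in DNA damage repair or cell cycle regulation. Each strain is grown with compound, and inhibition is calculated relative to solvent-treated cultures.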

[10] = NCI Yeast Anticancer Drug Screen. Data for the mlh1 strain (AID 171);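 further: 0% = growth of vehicle-treated control cultures of the same strain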; conditions: S. cerevisiae mlh1 strain growth inhibition, hits give high values
Method in brief: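 A yeast strain with a defined genetic lesion serves as the test organism. Cultures receive compound or vehicle, and growth is measured.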

[11] = NCI Yeast Anticancer Drug Screen. Data for the sgs1 strain (AID 173);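 further: 0% = growth of vehicle-only control cultures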; conditions: S. cerevisiae sgs1 mutant, hits give high values
Method in brief: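 A genetically defined yeast mutant is incubated with the test compound, and its growth is compared to that of the same strain given vehicle.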

[12] = NCI Yeast Anticancer Drug Screen. Data for the mlh1 rad18 strain (AID 175); conditions: S. cerevisiae mlh1 rad18 strain growth inhibition, hits give high values
Method in brief: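 Steps: expose repair-defective yeast to compound; measure growth; express inhibition against vehicle-treated controls.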

[13] = NCI Yeast Anticancer Drug Screen. Data for the rad18 strain (AID 177); conditions: S. cerevisiae rad18 mutant growth inhibition, hits give high values
Method in brief: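 Measured value is growth inhibition of a yeast strain bearing a DNA repair alteration, referenced to vehicle-treated cells.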

[14] = NCI Yeast Anticancer Drug Screen. Data for the wt1 strain (AID 149);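 further: 0% = growth of vehicle-treated wt1 cultures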; conditions: S. cerevisiae wt1 strain (SPY 50644) growth inhibition, hits give high values
Method in brief: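 The wt1 strain was treated with compounds, and growth was compared with vehicle-treated cultures to give inhibition.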

[15] = NCI Yeast Anticancer Drug Screen. Data for the mgt1 strain (AID 153); conditions: S. cerevisiae mgt1 mutant growth inhibition, hits give high values
Method in brief: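 Measured: inhibition of mgt1 yeast growth by compound, normalized to vehicle-treated cultures.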

[16] = NCI Yeast Anticancer Drug Screen. Data for the wt2 strain (AID 169);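 further: 0% = growth of vehicle-treated yeast cultures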; conditions: S. cerevisiae wt2 strain growth inhibition, hits give high values
Method in brief: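 Treated yeast vs. vehicle-treated yeast: growth inhibition determined.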

[17] = at 5.0 µM (retest, dose inferred, filed as 0.5)
[18] = at 50.0 µM (retest, dose inferred, filed as 5.0)

Measured: growth inhibition

O=[N+]([O-])c1ccc(C=Cc2ccccc2)cc1.[C-]#[O+].[C-]#[O+].[C-]#[O+].[Cr]
inactive: [1]; at 1.2 µM 8% | [1]; at 3.7 µM 28% | [2]; at 1.2 µM 10% | [2]; at 3.7 µM 32% | [2]; at 11.0 µM 62% | [2]; at 100.0 µM 67% | [3]; at 1.2 µM 6% | [3]; at 3.7 µM 18% | [3]; [17] 39% | [3]; at 11.0 µM 54% | [4]; at 1.2 µM 0% | [4]; at 3.7 µM 1% | [4]; [17] 5% | [4]; at 11.0 µM 8% | [5]; at 1.2 µM 3% | [5]; at 3.7 µM 12% | [5]; at 11.0 µM 53% | [6]; [17] 44% | [6]; at 50.0 µM 66% | [7]; at 1.2 µM -3% | [7]; at 3.7 µM -9% | [7]; at 11.0 µM -16% | [7]; at 33.0 µM 69% | [8]; [17] 10% | [9]; at 1.2 µM 2% | [9]; at 3.7 µM 10% | [9]; [17] -19% | [9]; at 11.0 µM 2% | [9]; at 33.0 µM 67% | [9]; at 50.0 µM 69.5% | [10]; at 1.2 µM -1% | [10]; at 3.7 µM -1% | [10]; at 11.0 µM 9% | [10]; at 33.0 µM 65% | [11]; at 1.2 µM 9% | [11]; at 3.7 µM 30% | [11]; at 11.0 µM 66% | [12]; [17] 68% | [12]; at 50.0 µM 62.1%
active: [1]; at 11.0 µM 70% | [1]; at 33.0 µM 88% | [1]; at 100.0 µM 82% | [2]; at 33.0 µM 71% | [3]; at 33.0 µM 83% | [3]; [18] 95% | [3]; at 50.0 µM 76.9% | [3]; at 100.0 µM 79% | [4]; at 33.0 µM 71% | [4]; [18] 86% | [4]; at 50.0 µM 79.8% | [4]; at 100.0 µM 72% | [5]; at 33.0 µM 83% | [5]; at 100.0 µM 82% | [6]; [18] 95% | [7]; at 100.0 µM 70% | [8]; [18] 91% | [8]; at 50.0 µM 70.9% | [9]; [18] 91% | [9]; at 100.0 µM 82% | [10]; at 100.0 µM 71% | [11]; at 33.0 µM 91% | [11]; at 100.0 µM 88% | [12]; [18] 96% | [13]; at 1.2 µM 70% | [13]; at 3.7 µM 93% | [13]; at 11.0 µM 94% | [13]; at 33.0 µM 89% | [13]; at 100.0 µM 86%

O=Cc1ccc(C(F)(F)F)cc1.[C-]#[O+].[C-]#[O+].[C-]#[O+].[Cr]
active: [3]; [18] 75% | [6]; [18] 81% | [6]; at 50.0 µM 78.5% | [12]; [18] 78%
inactive: [14]; at 1.2 µM 0% | [14]; at 3.7 µM 2% | [14]; at 11.0 µM 8% | [14]; at 33.0 µM 15% | [14]; at 100.0 µM 17% | [2]; at 1.2 µM 12% | [2]; at 3.7 µM 20% | [2]; at 11.0 µM 37% | [2]; at 33.0 µM 46% | [2]; at 100.0 µM 33% | [15]; at 1.2 µM 1% | [15]; at 3.7 µM 1% | [15]; at 11.0 µM 20% | [15]; at 33.0 µM 11% | [15]; at 100.0 µM 17% | [3]; at 1.2 µM 6% | [3]; at 3.7 µM 11% | [3]; [17] 3% | [3]; at 11.0 µM 23% | [3]; at 33.0 µM 38% | [3]; at 50.0 µM 67.8% | [3]; at 100.0 µM 40% | [4]; at 1.2 µM 5% | [4]; at 3.7 µM 2% | [4]; [17] -7% | [4]; at 11.0 µM 5% | [4]; at 33.0 µM 8% | [4]; [18] 47% | [4]; at 50.0 µM 61.6% | [4]; at 100.0 µM 14% | [5]; at 1.2 µM 6% | [5]; at 3.7 µM 8% | [5]; at 11.0 µM 15% | [5]; at 33.0 µM 30% | [5]; at 100.0 µM 30% | [6]; [17] -18% | [7]; at 1.2 µM 0% | [7]; at 3.7 µM -2% | [7]; at 11.0 µM 2% | [7]; at 33.0 µM 15% | [7]; at 100.0 µM 23% | [8]; [17] -15% | [8]; [18] 58% | [8]; at 50.0 µM 63.6% | [9]; at 1.2 µM -7% | [9]; at 3.7 µM -1% | [9]; [17] -18% | [9]; at 11.0 µM 12% | [9]; at 33.0 µM 21% | [9]; [18] -7% | [9]; at 50.0 µM 66.2% | [9]; at 100.0 µM 31% | [16]; at 1.2 µM 3% | [16]; at 3.7 µM 8% | [16]; at 11.0 µM 23% | [16]; at 33.0 µM 39% | [16]; at 100.0 µM 33% | [10]; at 1.2 µM -1% | [10]; at 3.7 µM -4% | [10]; at 11.0 µM 7% | [10]; at 33.0 µM 8% | [10]; at 100.0 µM 7% | [11]; at 1.2 µM 12% | [11]; at 3.7 µM 11% | [11]; at 11.0 µM 40% | [11]; at 33.0 µM 62% | [11]; at 100.0 µM 64% | [12]; [17] 11% | [12]; at 50.0 µM 63.3% | [13]; at 1.2 µM 1% | [13]; at 3.7 µM 3% | [13]; at 11.0 µM 20% | [13]; at 33.0 µM 40% | [13]; at 100.0 µM 62%

NCCc1ccc(OCc2ccccc2)c(OCc2ccccc2)c1
active: [1]; at 33.0 µM 72% | [1]; at 100.0 µM 92% | [14]; at 33.0 µM 74% | [14]; at 100.0 µM 97% | [15]; at 33.0 µM 97% | [15]; at 100.0 µM 98% | [3]; at 33.0 µM 90% | [3]; [18] 90% | [3]; at 50.0 µM 91.7% | [3]; at 100.0 µM 96% | [4]; at 33.0 µM 92% | [4]; [18] 96% | [4]; at 50.0 µM 91.5% | [4]; at 100.0 µM 98% | [5]; at 33.0 µM 94% | [5]; at 100.0 µM 97% | [6]; [18] 97% | [7]; at 100.0 µM 97% | [8]; [18] 82% | [9]; at 33.0 µM 87% | [9]; [18] 92% | [9]; at 100.0 µM 96% | [16]; at 33.0 µM 95% | [16]; at 100.0 µM 97% | [10]; at 33.0 µM 95% | [10]; at 100.0 µM 96% | [12]; [18] 96% | [12]; at 50.0 µM 90.2% | [13]; at 33.0 µM 91% | [13]; at 100.0 µM 94%
inactive: [1]; at 1.2 µM -8% | [1]; at 3.7 µM -5% | [1]; at 11.0 µM -6% | [14]; at 1.2 µM 0% | [14]; at 3.7 µM -6% | [14]; at 11.0 µM -28% | [15]; at 1.2 µM 2% | [15]; at 3.7 µM 13% | [15]; at 11.0 µM 56% | [3]; at 1.2 µM 16% | [3]; at 3.7 µM 17% | [3]; [17] 43% | [3]; at 11.0 µM 35% | [4]; at 1.2 µM 0% | [4]; at 3.7 µM 3% | [4]; [17] 35% | [4]; at 11.0 µM 8% | [5]; at 1.2 µM -27% | [5]; at 3.7 µM -21% | [5]; at 11.0 µM -3% | [6]; [17] -16% | [7]; at 1.2 µM -1% | [7]; at 3.7 µM 3% | [7]; at 11.0 µM -5% | [7]; at 33.0 µM 41% | [8]; [17] 36% | [9]; at 1.2 µM 12% | [9]; at 3.7 µM 20% | [9]; [17] -17% | [9]; at 11.0 µM 35% | [16]; at 1.2 µM -15% | [16]; at 3.7 µM -12% | [16]; at 11.0 µM 37% | [10]; at 1.2 µM -38% | [10]; at 3.7 µM -12% | [10]; at 11.0 µM 43% | [12]; [17] 24% | [13]; at 1.2 µM 2% | [13]; at 3.7 µM 15% | [13]; at 11.0 µM 45%
